Compounds with a hit are over-represented: about 9.4% of the library has one in this group of screens.
HTT ATP protect: Huntington cell model cytoprotection by ATP luminescence; 230,000 compounds, 0.14% hits; Potency, µM (highest dose often 56.4 µM), for inactives: cytoprotection (ATP increase), most hits filed as activators; AID 1471; PC12 HTT-Q103 induced, cytoprotection, ATP luminescence, 40 h; also: potency is read from the fitted curve at half-maximal effect; % of control where 0% means no effect; nearly all actives have a fitted effect of over 45% in size
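Cells were plated at 1500 per well in phenol red-free DMEM with 5% equine and 5% calf serum. Tebufenozide (100 nM final) and compounds were added, then ATPlite reagent, and luminescence was read.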
IMPase cell inh: membrane-permeable compound that blocks inositol monophosphatase; P97697; CHO-M1 cells, IP1 accumulation, HTRF TR-FRET ratio; inhibition (IP1 accumulation), % at 46.1 µM; 120,000 tested, under 10 active; AID 901; active = well fitted curve in the direction sought with a large enough effect in the signal ratio, not every such curve was filed as active; inconclusive = small, poorly fitted or top-dose-only effect, or a change in a side signal; inactive = no such curve, though single readings can be large or run the other way; the % refers to the signal ratio;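 also: cells stimulated with carbachol in lithium chloride buffer; plate controls were DMSO basal wells for no effect and reference inhibitor wells for full effect; higher means more IMPase inhibition seen as more IP1 and lower FRET ratio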
Target sequence (P97697 whole entry, looked up): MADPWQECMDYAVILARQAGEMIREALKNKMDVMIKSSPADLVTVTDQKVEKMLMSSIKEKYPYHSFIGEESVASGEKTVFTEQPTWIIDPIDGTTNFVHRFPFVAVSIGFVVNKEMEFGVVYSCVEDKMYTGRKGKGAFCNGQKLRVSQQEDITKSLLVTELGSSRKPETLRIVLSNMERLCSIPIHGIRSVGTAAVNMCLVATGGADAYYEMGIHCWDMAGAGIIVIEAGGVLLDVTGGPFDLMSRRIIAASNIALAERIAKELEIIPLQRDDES
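CHO-M1, 2000 cells/well, cultured 16–30 h; cpd up to 46 uM; carbachol (50 uM solution, stimulation buffer w/ 50 mM LiCl, pH 7.4), 30 min 37C; IP-One TR-FRET, 10 min RT; Ex 320/Em 665, 620; Hill-fit AC50.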
HttQ103 aggreg: mutant huntingtin aggregation inhibition | PC12 HttQ103-GFP aggregates, Acumen cytometry, 40 h | Potency, µM (titrated, usually from 46.1 µM), inactives show at the highest dose activity change, negative = inhibition, most hits filed as inhibitors | 220,000 compounds, 1.1% hits | AID 1688; also: potency is read from the fitted curve at half-maximal effect; % is scaled to controls: 0 for no effect and ±100 for the full control effect; nearly all actives have a fitted effect of over 60% in size
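PC12 cells stably carrying ecdysone-inducible HTT exon 1 Q103–GFP were induced with tebufenozide (100 nM final) and treated with library compounds in titration. GFP aggregates in lysates were counted by laser scanning cytometry.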
HPGD block: blocks human HPGD enzyme activity. purified HPGD, NADH fluorescence kinetic, PGE2 substrate. Potency, µM, for the others: at the top dose activity change, negative = inhibition, actives largely listed as inhibitors. 150,000 compounds, 4.3% hits. AID 894; active = well fitted inhibition curve with a large enough effect, not every such curve was filed as active; inconclusive = small, poorly fitted or top-dose-only effect, or another doubt; inactive = no such curve, though single readings can be large or run the other way; also: potency is read from the fitted curve at half-maximal effect; % is scaled to controls: 0 for no effect and ±100 for the full control effect
Target sequence (P15428 whole entry, looked up): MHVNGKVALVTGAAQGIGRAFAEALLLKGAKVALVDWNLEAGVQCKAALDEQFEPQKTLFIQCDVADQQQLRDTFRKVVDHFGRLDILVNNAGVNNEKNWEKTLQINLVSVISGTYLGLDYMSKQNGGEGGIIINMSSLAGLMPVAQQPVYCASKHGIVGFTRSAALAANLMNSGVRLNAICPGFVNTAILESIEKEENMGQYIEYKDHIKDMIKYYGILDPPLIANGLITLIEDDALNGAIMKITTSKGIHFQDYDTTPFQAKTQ
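20 nM HPGD preincubated 15 min at room temperature with compound in 50 mM Tris-HCl pH 8, 0.01% Tween 20. Started with 1 mM NAD+ and 30 uM prostaglandin E2; NADH fluorescence (360/450 nm) read 5 times over 30-s intervals, last minus first.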
IMPase Li cell: membrane-permeable IMPase blocker, potentiated with lithium. CHO-M1 cells, IP1 TR-FRET (IP-One), carbachol + lithium. Potency, µM (doses to about 59.4 µM), without a hit: at the top dose activity, negative = IMPase inhibition, most hits filed as inhibitors. 210,000 compounds, 0.35% hits. AID 1457;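 also: IP1 builds up when IMPase is blocked and the TR-FRET signal falls; potency is read from the fitted curve at half-maximal effect; plate controls were basal vehicle for no effect and high inhibitor control for full effect; nearly all actives have a fitted effect of over 50% in size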
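Concentration–response in CHO-M1 cells, lithium-potentiated; 30 min at 37C. IP1 detected by competitive TR-FRET after 10 min lysis at RT. Hill-fitted AC50.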
ALDH1A1 block: ALDH1A1 (human) enzyme inhibition; Purified ALDH1A1, NADH fluorescence, propionaldehyde substrate; AID 1030; Potency, µM (doses to about 75.3 µM), without a hit: at the highest dose activity, negative = inhibition, actives largely listed as inhibitors; 220,000 compounds, 7.3% hits; active = well fitted inhibition curve with a large enough effect, not every such curve was filed as active; inconclusive = small, poorly fitted or top-dose-only effect, or another doubt; inactive = no such curve, though single readings can be large or run the other way;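 also: potency is read from the fitted curve at half-maximal effect; plate controls were no enzyme wells and a reference inhibitor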
An asterisk follows results filed as active; ? = inconclusive; . = no result given; [ ] = remark or other dose. Unless noted, calls follow the shape of the dose curve; as a rule, active = well fitted curve in the direction sought with a large enough effect; inconclusive = small, poorly fitted or top-dose-only effect, or another doubt; inactive = no such curve, though single readings can be large; an effect the other way counts as inactive or inconclusive.

SMILES | HTT ATP protect | IMPase cell inh | HttQ103 aggreg | HPGD block | IMPase Li cell | ALDH1A1 block
CN(C)c1cccc(O)c1 | 3.8% | . | . | -8.4% | -3.5% | 8.91µM*
Cc1ccc2oc(=O)c3cc(C(=O)NCc4ccco4)sc3c2c1 | -20.9% | 6.4 | -0.4% | -29.9% | -11.5%[38.3 µM] | ?
O=c1[nH]c(/C(Cl)=C/c2cc(Cl)ccc2O)nc2cc(Cl)ccc12 | 20.9%[10 µM] | . | ? | 8.91µM* | 3.7% | 6.8%
COCCN1C(=O)C(=O)/C(=C(/O)c2ccc(OC(C)C)cc2)C1c1cccnc1 (configuration not stated) | 21.2%[0.074 µM] | -18.3 | -6.3% | -11.7% | 10µM* | 7.0%
Cc1cnc(CNc2cc(-c3ccc(C(=O)N(C)C)cc3)ncn2)cn1 | -12.8% | . | . | . | 1.8% | ?
CC1=C(C(=O)Nc2ccccc2F)C(c2cccs2)NC(=S)N1 (configuration not stated) | 8.9% | . | -7.6%[9.22 µM] | . | 0.7% | 12.6µM*
N#CCSc1ccsc1C(=O)Nc1ccc(F)cc1 | -60.4%[10 µM] | 1.7 | -10.0% | 31.6µM* | 16.4%[38.3 µM] | 7.08µM*
COc1ccc(CCN2CCCn3c2nc2c3c(=O)n(Cc3ccccc3F)c(=O)n2C)cc1OC | 7.0% | 13.0 | 19.1% | ? | 17.1%[38.3 µM] | 3.55µM*
CC(C)(C)C(=O)Nc1sc2c(c1C#N)CCC2 | -8.2% | . | -3.5% | . | -6.1% | 3.2%
CC1(C)C(C(=O)O)N2C(=O)CC2S1(=O)=O (configuration not stated) | ? | . | . | -3.9% | -3.6% | 6.4%
Cc1ccc2oc(=O)c3cc(C(=O)NCCN4CCc5ccccc5C4)sc3c2c1 | . | . | -13.0% | ? | 11.1% | 28.2µM*
COc1ccc(-c2nc3ccccc3o2)cc1NC(=O)COc1ccc(C(C)(C)C)cc1 | . | -4.6 | . | . | . | .
CNC(=O)C1=C(C)NC(=S)NC1c1cccs1 (configuration not stated) | 2.8% | . | -2.6% | . | -4.7% | -2.3%
Cc1cc2oc(=O)cc(CN3CCOCC3)c2cc1C | 7.3% | 9.8 | -3.7% | -0.7% | 12.3%[38.3 µM] | 1.1%
COC(=O)[C@H](C)[C@@H]1C[C@@]1(C)[C@@H](NC(=O)OCc1ccccc1)c1ccccc1 | 15.3% | . | -10.6% | -4.3% | 10.2% | -4.9%
COc1cc(/C=C2\SC(=Nc3c(C)n(C)n(-c4ccccc4)c3=O)NC2=O)ccc1O | 26.7%[10 µM] | . | ? | 14.1µM* | -4.2% | -5.3%
Cc1cnc(CNc2ccnc(-c3ccc(C(=O)N(C)C)cc3)n2)cn1 | -10.7% | . | . | 5.62µM* | 0.7% | -5.5%
Cc1ccc(NC2=NCC(=O)N2CCc2ccccc2)cc1C | 1.2%[10 µM] | 16.1 | -2.0% | -11.5% | 1.2% | 3.6%
COCCNc1ccnc(-c2ccccc2C)n1 | 9.3% | . | . | . | 3.4% | ?
COc1ccccc1N1CSC2=C(C#N)C(c3ccc(SC)cc3)CC(=O)N2C1 (configuration not stated) | -33.7% | 1.2 | 11.6% | 8.91µM* | -14.9%[38.3 µM] | 8.91µM*
CC(CCc1ccccc1)NC(=O)CN1CCN(c2ccc(O)cc2)CC1 (configuration not stated) | . | . | 31.5% | . | 3.7% | 8.91µM*
COC(=O)C1=C(C)NC(=O)/C1=C\c1cc(C)n(-c2c(C)cccc2C)c1C | -43.0% | 1.0 | -9.9% | -6.3% | -10.8%[38.3 µM] | 17.8µM*
COc1ccc(CC2NCCC3(O)CCCCC23)cc1 (configuration not stated) | -6.8% | 4.3 | -6.7% | -18.8% | -6.6%[38.3 µM] | 15.8µM*
CC1(C)Cc2nc3sc4c(NCCO)ncnc4c3cc2CS1 | -0.3%[10 µM] | . | 0.3%[9.22 µM] | . | . | .
Nn1c(Cc2ccc(Br)cc2)n[nH]c1=S | 12.5%[10 µM] | . | 21.7% | . | -0.2% | 11.2µM*
SMILES | HTT ATP protect | IMPase cell inh | HttQ103 aggreg | HPGD block | IMPase Li cell | ALDH1A1 block
O=C(Nc1ccc(Oc2ccccc2)cc1)C1CCN(S(=O)(=O)c2ccccc2)CC1 | . | 8.6 | . | . | . | .
O=C(O)c1cc(=O)[nH]c(SCc2ccccc2)n1 | -5.1%[10 µM] | . | . | -9.3% | 14.1% | -12.8%[13.5 µM]
CC(C)NC(=O)c1onc(CSc2ccccc2)c1C(=O)O | 3.5% | -4.5 | 7.7% | -5.1% | -24.9%[38.3 µM] | -14.1%
CN1CCN(C(=O)c2ccc(COc3ccc(Cl)cc3Cl)cc2)CC1 | -2.0%[10 µM] | 6.9 | -22.9% | 2.82µM* | 11.2%[38.3 µM] | 11.8%
Cc1nc2c(C)cccn2c1/C(O)=C1\C(=O)C(=O)N(CCN(C)C)C1c1ccco1 (configuration not stated) | 2.7%[10 µM] | . | -16.0%[9.22 µM] | . | . | ?
CN1CCN(c2ncc3nc(-c4ccc(F)cc4)c(=O)n(C4CC4)c3n2)CC1 | -47.8% | . | . | . | -9.4% | ?
CCCN(CC(=O)Nc1ccc(Cl)cc1Cl)C(=O)/C=C/c1ccco1 | 6.3%[10 µM] | 4.1 | ? | -2.6% | 7.5% | 0.224µM*
O=C1C2C(C(=O)N1/N=C/c1ccc(N3CCCCC3)o1)C1C=CC2C12CC2 (configuration not stated) | 27.2%[10 µM] | -1.2 | -5.9% | -16.7% | 11.7% | 8.91µM*
CC1=CC2C(CC1=O)C(C)=CCC2C(C)C (configuration not stated) | . | . | . | -5.3% | 8.9% | -10.6%
O=C(COc1ccc(Cl)cc1Cl)Nc1ccc2nc3n(c(=O)c2c1)CCCC3 | -38.2% | 11.0 | 10.5% | 10µM* | 7.4%[38.3 µM] | ?
Clc1ccccc1Cc1cn2cc(-c3ccccc3)nc2s1 | . | -0.6 | . | . | . | .
COc1ccc(-c2nn(-c3ccccc3)cc2/C=N/NC(=O)c2ccc3c(c2)OCO3)cc1 | 9.2% | 0.0 | ? | ? | 2.4%[38.3 µM] | ?
CC(C)C(=O)NC(=S)Nc1sc2c(c1C(N)=O)CCCC2 | . | . | -7.9% | 14.1µM* | 0.9% | 7.08µM*
O=C(O)CCSc1nnc(-c2ccncc2)n1-c1ccccc1 | 11.1% | ? | -3.0% | -4.5% | -0.3% | 9.1%
